The source made the active and inactive calls.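 The calls were made as follows, unless noted: active = inhibition at or above 50% at 10 µM; inactive = inhibition below 50%.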
How the values were obtained:
[1] = inhibitors of TNFa-induced NFkB p65 translocation, primary screen, imaging, HUVEC, MLSMR starter and 10KST1 sets (AID 438;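 active = inhibition above 20% together with a positive visual image hit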;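 also: compound added about 3h40 before a 20 min TNFalpha stimulation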;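 as to inhibition: signal is the nuclear over cytoplasmic p65 intensity ratio per well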); conditions: HUVEC TNFa-induced p65 nuclear translocation; cell count: measured here: nuclei count (cytotoxicity indicator), at 2.08 µM; inhibition: at 2 µM, stronger effect = higher value, 0% TNFa-plus-vehicle, 100% no-TNFa wells
[2] = reduction of polyQ htt aggregates in cells – imaging, exon1htt(103Q)mCFP cells, high-content imaging, primary screen (AID 483;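 active = visual image review flags a hit and inhibition of aggregation exceeds 20%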;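 also: compound exposure lasted 3 days before fixation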;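 as to nuclei count: percent of the per-plate median nuclei count of sample wells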); conditions: exon1htt(103Q)mCFP cell line, aggregate imaging, at 2 µM; inhibition of aggregation: stronger effect = higher value; nuclei count: measured here: cell count, toxicity
[3] = endothelial E-selectin expression blockers – imaging, HUVEC, immunofluorescence, MLSMR starter and 10KST1 sets, primary screen (AID 487;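 active = visually confirmed hit in the image check and inhibition above 20%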;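 as to inhibition: signal is fraction of cell area covered by stained E-selectin grains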;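 as to nuclei count: 100% = median nuclei count of all wells on the same plate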); conditions: HUVEC TNFalpha-induced E-selectin immunofluorescence imaging, at 2 µM; inhibition: stronger effect = higher value; nuclei count: measured here: cell number, toxicity
[4] = molecular target: Voltage-gated potassium channel subunit beta-2 (Rattus norvegicus) (UniProt P62483); assay: inhibitors of rat Kvbeta2 reductase activity – biochemical, NADPH fluorescence, primary screen (AID 622;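 active = fluorescence slope higher than the sample average by over 3 SD, cut at about -0.22 in these data, passing the limit was not always enough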;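 also: slope of raw intensity against log time taken from 70 to 1610 s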); conditions: recombinant KvBeta, 4-cyanobenzaldehyde reduction, at 10 µM, stronger effect = higher value
[5] = molecular target: Voltage-gated potassium channel subunit beta-2 (Rattus norvegicus) (UniProt P62483); assay: enhancers of rat Kvbeta2 NADPH turnover – biochemical, NADPH fluorescence, primary screen (AID 623;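 active = NADPH fluorescence slope more negative than the mean of all samples by about 3 SD, 99.7% confidence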;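 also: fluorescence intensity change per second fitted from 20 to 320 s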); conditions: Recombinant KvBeta, NADPH fluorescence decrease slope, 10 min; at 10 µM; stronger effect = lower value
[6] = molecular target: Alpha-2C adrenergic receptor (Homo sapiens) (UniProt P18825); assay: compounds altering alpha2C-coupled GIRK flux – cell-based, HEK293 alpha2C/GIRK1/2, thallium flux, primary screen (AID 624;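 active = fluorescence slope after compound addition differing from the mean of all screened samples at 99.7% confidence, in either direction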;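 also: slope of fluorescence ratio to pre-addition baseline per second over 15 to 24 s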); conditions: thallium flux BTC fluorescence, at 10 µM, actives lie on both sides
[7] = blockers of RIG-like receptor reporter activation – cell-based, Sendai virus stimulus, luciferase, 10K MLSCN set, TLR/RLR signaling modifier project, primary screen (AID 602276); conditions: HEK293 RL24 IRF3 luciferase reporter, at 10 µM, stronger effect = higher value;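 also: firefly luciferase from ISG56 promoter only with Renilla not read in this screen; 0% = Sendai virus plus DMSO and 100% = medium plus DMSO without virus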
[8] = TLR3 IRF3 reporter activation blockers – cell-based, poly I:C stimulus, luciferase, 10K MLSCN set, primary screen (AID 602277;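 active = inhibition of the reporter signal at or above 50%; inactive = inhibition below 50%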); conditions: HEK293-TLR3 RL24 IRF3 luciferase reporter, at 10 µM, stronger effect = higher value

Voltage-gated potassium channel subunit beta-2 (Rattus norvegicus), sequence (P62483 whole entry, looked up): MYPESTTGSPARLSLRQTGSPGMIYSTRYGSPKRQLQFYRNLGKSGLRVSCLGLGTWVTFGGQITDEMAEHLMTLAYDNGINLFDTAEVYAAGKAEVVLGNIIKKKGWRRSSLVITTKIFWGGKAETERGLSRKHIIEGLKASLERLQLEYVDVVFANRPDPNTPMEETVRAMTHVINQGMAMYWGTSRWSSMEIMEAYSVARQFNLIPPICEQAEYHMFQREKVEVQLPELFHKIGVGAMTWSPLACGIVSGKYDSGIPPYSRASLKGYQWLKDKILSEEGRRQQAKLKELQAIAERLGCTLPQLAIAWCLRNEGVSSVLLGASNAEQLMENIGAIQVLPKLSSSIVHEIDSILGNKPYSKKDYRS
Alpha-2C adrenergic receptor (Homo sapiens), sequence (P18825 whole entry, looked up): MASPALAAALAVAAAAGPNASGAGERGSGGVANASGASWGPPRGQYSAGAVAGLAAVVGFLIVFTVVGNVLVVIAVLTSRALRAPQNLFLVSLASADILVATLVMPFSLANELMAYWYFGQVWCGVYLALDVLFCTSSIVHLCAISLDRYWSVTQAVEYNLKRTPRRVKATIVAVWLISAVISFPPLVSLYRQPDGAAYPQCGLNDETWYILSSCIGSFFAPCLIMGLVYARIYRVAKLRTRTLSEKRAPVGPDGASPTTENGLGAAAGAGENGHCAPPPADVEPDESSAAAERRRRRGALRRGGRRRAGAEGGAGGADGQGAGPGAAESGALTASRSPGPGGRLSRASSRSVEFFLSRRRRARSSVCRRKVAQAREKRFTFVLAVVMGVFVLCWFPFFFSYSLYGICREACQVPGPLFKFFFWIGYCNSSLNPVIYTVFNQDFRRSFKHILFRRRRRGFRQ

| SMILES | cell count [1] | inhibition [1] | inhibition of aggregation [2] | nuclei count [2] [%] | inhibition [3] | nuclei count [3] [%] | fluorescence slope [4] | NADPH fluorescence slope [5] | slope [6] | inhibition [7] | inhibition [8] |
| --- | --- | --- | --- | --- | --- | --- | --- | --- | --- | --- | --- |
| CCN(CC)CCCNC1CCS(=O)(=O)C1 (stereo not drawn) | 730 | -7.4% (inactive) | 10.5% (inactive) | 126 | -19.7% (inactive) | 118 | -0.502 (inactive) | -6.6e-05 (inactive) | 0.00536 (inactive) | 2.02% (inactive) | 13.2% (inactive) |
| CCOC(=O)C1CCN(c2c(NC3CCCCCCC3)c(=O)c2=O)CC1 | 897 | 2.8% (inactive) | -6.4% (inactive) | 103 | -53.1% (inactive) | 118 | -0.575 (inactive) | -4.2e-05 (inactive) | 0.00631 (inactive) | 9.6% (inactive) | 32.7% (inactive) |
| COc1ccccc1C(=O)Nc1nc2ccc(S(C)(=O)=O)cc2s1 | 417 | -6.5% (inactive) | -0.8% (inactive) | 115 | -32.3% (inactive) | 132 | -0.241 (inactive) | -6.6e-06 (inactive) | 0.00752 (inactive) | -2.51% (inactive) | -33.9% (inactive) |
| CC(Oc1ccccc1)C(=O)Nc1ccc(S(=O)(=O)NCC2CCCO2)cc1 (stereo not drawn) | 377 | 5% (inactive) | 17.7% (inactive) | 81.9 | -84.8% (inactive) | 99.2 | -0.411 (inactive) | 1.4e-05 (inactive) | 0.00888 (inactive) | 20.7% (inactive) | 98.9% (active) |
| CC1(C)NC(=O)N(CC(O)COc2ccc(-c3ccccc3)cc2)C1=O (stereo not drawn) | 260 | -0.5% (inactive) | 4.5% (inactive) | 89.9 | -18.2% (inactive) | 125 | -0.425 (inactive) | -6.5e-05 (inactive) | 0.00308 (inactive) | -15.6% (inactive) | 1.46% (inactive) |
| O=C(c1cccc(C(=O)N2CCN(c3ccc(F)cc3)CC2)c1)N1CCN(c2ccc(F)cc2)CC1 | 692 | 1.5% (inactive) | -21.7% (inactive) | 68.1 | -6.5% (inactive) | 92.8 | -0.438 (inactive) | -9.2e-05 (inactive) | 0.006 (inactive) | -6.05% (inactive) | -5.26% (inactive) |
| CN(C)c1cccc(NC(=O)CCc2ccccc2)c1 | 503 | -5.1% (inactive) | -5.3% (inactive) | 106 | -7.2% (inactive) | 95.9 | -0.594 (inactive) | 9.8e-06 (inactive) | 0.00703 (inactive) | -9.67% (inactive) | -5.4% (inactive) |
| COc1ccc(C(=O)COC(=O)CCn2nnc(-c3cccs3)n2)cc1 | 237 | 2.2% (inactive) | 20% (inactive) | 78.6 | 56.4% (inactive) | 73.7 | -0.426 (inactive) | 1.6e-05 (inactive) | 0.00571 (inactive) | -6.55% (inactive) | -7.1% (inactive) |
| CCOC(=O)c1sc(NC(=O)c2c(C)nn(Cc3ccccc3)c2C)cc1C | 395 | -7.8% (inactive) | 42.3% (active) | 60 | -20.6% (inactive) | 106 | -0.448 (inactive) | -0.000126 (inactive) | 0.00542 (inactive) | -9.51% (inactive) | -3.87% (inactive) |
| O=C(O)C1CCCN1c1ncnc2c1oc1ccccc12 (stereo not drawn) | 626 | -4.4% (inactive) | 11.5% (inactive) | 101 | 22.9% (inactive) | 96.9 | -0.503 (inactive) | -1.8e-05 (inactive) | 0.00455 (inactive) | 5.71% (inactive) | 5.35% (inactive) |
| Cc1c(C(=O)Nc2nnc(C(F)(F)F)s2)oc2ccccc12 | 778 | -8.8% (inactive) | -7.7% (inactive) | 121 | -57.7% (inactive) | 108 | -0.419 (inactive) | 2.3e-05 (inactive) | 0.00814 (inactive) | -13.9% (inactive) | -95.9% (inactive) |
| O=C(NCCCn1ccnc1)c1csc2ccccc12 | 337 | 4.7% (inactive) | -23.2% (inactive) | 99.4 | -7.7% (inactive) | 113 | -0.414 (inactive) | -3.7e-05 (inactive) | 0.00227 (inactive) | 10.2% (inactive) | 27.4% (inactive) |
| Cc1ccc(-n2c(SCC3CCCCO3)nnc2-c2ccco2)cc1 (stereo not drawn) | 573 | 0.5% (inactive) | 7.5% (inactive) | 86.9 | -17.5% (inactive) | 102 | -0.413 (inactive) | -4.4e-05 (inactive) | 0.00422 (inactive) | 20.5% (inactive) | 25.2% (inactive) |
| Cc1cc2c(cc(C(=O)OCC(=O)NCc3cccs3)n2C(C)C)o1 | 379 | 9.9% (inactive) | 7.7% (inactive) | 106 | -156% (inactive) | 95.3 | -0.586 (inactive) | -5.1e-05 (inactive) | 0.00376 (inactive) | 20.7% (inactive) | 77.6% (active) |
| CSCC[C@@H](Nc1nc(-c2ccccc2)nc2c1oc1ccccc12)C(=O)O | 322 | 1.9% (inactive) | -20.9% (inactive) | 83.4 | -92.1% (inactive) | 123 | -0.442 (inactive) | 9.3e-06 (inactive) | 0.00719 (inactive) | 4.35% (inactive) | 41% (inactive) |
| COc1ccc(C(=O)NC(=O)CSc2nnc(-c3ccco3)n2-c2ccccc2)cc1 | 447 | 14.6% (inactive) | -9.6% (inactive) | 104 | -9.4% (inactive) | 107 | -0.324 (inactive) | -7e-05 (inactive) | 0.0052 (inactive) | 5.3% (inactive) | 10.1% (inactive) |
| O=C(CSc1nnc(-c2ccccc2)o1)NC1CCCCC1 | 355 | 0% (inactive) | 8% (inactive) | 109 | -10.5% (inactive) | 103 | -0.55 (inactive) | 2e-05 (inactive) | 0.0067 (inactive) | 5.13% (inactive) | 0.841% (inactive) |
| COc1ccc(-n2cnnc2SCCC#N)cc1 | 520 | -3.8% (inactive) | -0.2% (inactive) | 82.5 | -115% (inactive) | 122 | -0.549 (inactive) | -2.7e-05 (inactive) | 0.00567 (inactive) | 6.27% (inactive) | 12% (inactive) |
| Cn1c(SCC(=O)Nc2ccc(F)cc2)nnc1-c1cccnc1 | 660 | -1.1% (inactive) | 5.2% (inactive) | 90.3 | -57.8% (inactive) | 110 | -0.578 (inactive) | -4.7e-05 (inactive) | 0.00652 (inactive) | -0.187% (inactive) | 21.7% (inactive) |
| Cc1cccc(C)c1NC(=O)c1cc(S(=O)(=O)N2CCOCC2)ccc1F | 341 | 10.3% (inactive) | -3.7% (inactive) | 56.5 | -213% (inactive) | 80.9 | -0.302 (inactive) | -1e-05 (inactive) | 0.00325 (inactive) | 11.2% (inactive) | 26.3% (inactive) |
| COC(=O)CCCCC(=O)C1C(=O)CC(C)(C)C(C(=O)OC)C1=O (stereo not drawn) | 431 | -0.3% (inactive) | -13.3% (inactive) | 96.5 | -1.3% (inactive) | 121 | -0.49 (inactive) | 4.5e-05 (inactive) | 0.00358 (inactive) | -9.68% (inactive) | 3.35% (inactive) |
| O=P(O)(O)C(O)C(F)(F)C(F)(F)C(F)(F)C(F)F (stereo not drawn) | 436 | 8.1% (inactive) | -7% (inactive) | 108 | 12.7% (inactive) | 127 | -0.31 (inactive) | -2e-06 (inactive) | 0.0027 (inactive) | 19.8% (inactive) | 17.5% (inactive) |
| O=C(Nc1ccc2c(c1)nc1n2CCSC1)c1ccccc1 | 487 | -0.5% (inactive) | 13.7% (inactive) | 106 | -0.8% (inactive) | 119 | -0.444 (inactive) | -1.4e-05 (inactive) | 0.00391 (inactive) | -30.3% (inactive) | -80.3% (inactive) |
| Cc1ccc(NC(=O)CCC(=O)OCC(F)(F)C(F)F)cc1 | 551 | -2.4% (inactive) | 2% (inactive) | 69.2 | -2.3% (inactive) | 91.8 | -0.454 (inactive) | 6.2e-06 (inactive) | 0.00371 (inactive) | 3.35% (inactive) | 35.3% (inactive) |
| COc1ccccc1N(C)S(=O)(=O)c1ccc(C(=O)NC2=NCCS2)cc1 | 458 | 10.9% (inactive) | 9.8% (inactive) | 95.4 | -38% (inactive) | 110 | -0.598 (inactive) | -2.8e-05 (inactive) | 0.00655 (inactive) | 2.13% (inactive) | 12% (inactive) |
| CCOC(=O)N1CCN(Cc2nc3c(c(=O)[nH]c(=O)n3C)n2Cc2cc(C)ccc2C)CC1 | 693 | -2.2% (inactive) | -78% (inactive) | 115 | -103% (inactive) | 119 | -0.505 (inactive) | -5.3e-05 (inactive) | 0.00433 (inactive) | 19.2% (inactive) | 27.4% (inactive) |
| CN(C)c1ccc(C=Nc2ccc(N(C)C)cc2)cc1 | 345 | 3.4% (inactive) | -8.7% (inactive) | 106 | 14.2% (inactive) | 118 | -0.512 (inactive) | -3.7e-05 (inactive) | 0.00615 (inactive) | -5.99% (inactive) | -19% (inactive) |
| COc1ccccc1NS(=O)(=O)c1ccc(OC)c(OC)c1 | 401 | 5.5% (inactive) | 0.8% (inactive) | 101 | 30.1% (inactive) | 96 | -0.484 (inactive) | -4.4e-05 (inactive) | 0.00597 (inactive) | 1.27% (inactive) | 24.3% (inactive) |

Reference: PubChem BioAssay
